Molecules are shown by their SMILES. Inconclusive results are not listed. Activity calls are given as the source filed them. Calls come from the whole dose curve; as a rule, active = well fitted cell-killing curve with a large enough effect in the repeat runs; inconclusive = weak or mixed curves, or effect the other way; inactive = flat fitted curve, though single readings scatter.

Among the data in PubChem BioAssay (Tox21) are Potency, viability change, negative = cytotoxic and activity change, negative = cytotoxicity values, retold here.

A short description of test [1]: cAMP Responsive Elements (CRE) small molecule antagonists, cell-based qHTS assay: qHTS cell viability counter screen (AID 2060913). Note: nearly all actives have a fitted effect of over 40% in size. The note with it: CRE-bla HEK293T viability, CellTiter-Glo luminescence, 5 h; series mostly up to 92.4 µM. Put shortly:
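HEK293T CRE-bla, 2,000 cells/well, 18 h preincubation; cpd in DMSO + NKH477 0.25 uM final, 3 h 37 C/5% CO2; LiveBLAzer 2 h RT, then CellTiter-Glo 30 min RT, luminescence.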

A short description of test [2]: cAMP Responsive Elements (CRE) small molecule agonists, cell-based qHTS assay: qHTS cell viability counter screen (AID 2060914).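 Note: viability read after 3 h of compound exposure; nearly all actives have a fitted effect of over 50% in size.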 The note with it: CRE-bla HEK293T viability, CellTiter-Glo luminescence, 5 h; series mostly up to 92.4 µM. Put shortly:
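Cells are seeded and incubated 18 h, treated with compounds in DMSO for 3 h, read for the bla reporter, then given CellTiter-Glo; luminescence is measured after 30 min at room temperature.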
% is set by controls: 0 for no effect and ±100 for the full control effect.

As for `COc1ccc(C=O)cc1O`, the Potency result in test [1] and in test [2] was “inactive” each time.
`O=C1C2CC=CCC2C(=O)N1SC(Cl)(Cl)Cl` (centres undefined): the Potency result in test [1] and in test [2] was “inactive” in each case.
As to `Nc1c(Oc2ccccc2)cc(O)c2c1C(=O)c1ccccc1C2=O`, the Potency result in test [1] and in test [2] was “inactive” throughout.
On to `COC(=O)C1=CCCN(C)C1`, for which the Potency result in test [1] and in test [2] was “inactive” in each case.
In the case of `CCCCc1c(C)nc(NCC)[nH]c1=O`, the Potency result in test [1] and in test [2] was “inactive” each time.
Turning to `CCN(CC)CCOC(=O)C(O)(c1ccccc1)c1ccccc1`, the Potency entry in test [1] and in test [2] was “inactive” throughout.
On to `CC(=O)CN(CC(C)=O)N=O`, for which the Potency result in test [1] and in test [2] was “inactive” throughout.
Regarding `CN(C)C1CCCCC1`, the Potency result in test [1] and in test [2] was “inactive” throughout.
For `ClC(Cl)(Cl)c1ccccc1`, the Potency entry in test [1] and in test [2] was “inactive” throughout.
In the case of `BrCc1ccc(Br)cc1`, the Potency result in test [1] and in test [2] was “inactive” throughout.
In the case of `C#CC(C)(C)O`, the Potency result in test [1] and in test [2] was “inactive” throughout.
Turning to `CCOC(=O)C(c1c(O)c2ccccc2oc1=O)c1c(O)c2ccccc2oc1=O`, the Potency entry in test [1] and in test [2] was “inactive” throughout.
As for `COC(=O)c1cc(Oc2ccc(Cl)cc2Cl)ccc1[N+](=O)[O-]`, the Potency entry in test [1] and in test [2] was “inactive” in each case.
Consider `CCCCCCn1cc[n+](C)c1`, for which the Potency entry in test [1] and in test [2] was “inactive” throughout.
For the compound `O=C(NC(=O)c1c(F)cccc1F)Nc1cc(Cl)c(OC(F)(F)C(F)C(F)(F)F)cc1Cl` (centres undefined), the Potency result in test [1] and in test [2] was “inactive” each time.
With `C[C@@H](N)[C@@H](O)c1ccccc1`, the Potency entry in test [1] and in test [2] was “inactive” throughout.
Turning to `CC(C)NCC(O)c1ccc([N+](=O)[O-])cc1` (centres undefined), the Potency result in test [1] and in test [2] was “inactive” in each case.
In the case of `COc1ccc2c(C(=O)c3ccc(Cl)cc3)c(C)n(CC(=O)O)c2c1`, the Potency entry in test [1] and in test [2] was “inactive” in each case.
Take `CCCC1COC(Cn2cncn2)(c2ccc(Cl)cc2Cl)O1` (centres undefined): the Potency entry in test [1] and in test [2] was “inactive” in each case.
For `CN(CCCC(O)c1cccnc1)N=O` (centres undefined), the Potency result in test [1] and in test [2] was “inactive” each time.
For the compound `Cc1cccc2sc3nncn3c12`, the Potency result in test [1] and in test [2] was “inactive” in each case.
For `[O-][Cl+3]([O-])([O-])O`, the Potency result in test [1] and in test [2] was “inactive” throughout.
Take `N[C@@H](Cc1ccc(Oc2cc(I)c(O)c(I)c2)c(I)c1)C(=O)O`: the Potency result in test [1] and in test [2] was “inactive” each time.
As for `NCCc1cc(O)c(O)cc1O`, the Potency result in test [1] and in test [2] was “inactive” each time.
As for `Clc1ccc(C(Cl)(Cl)Cl)c(Cl)c1`, the Potency result in test [1] and in test [2] was “inactive” each time.
As for `O=c1oc2ccccc2c(O)c1Cc1c(O)c2ccccc2oc1=O`, the Potency entry in test [1] and in test [2] was “inactive” each time.
`CC(=O)O`: the Potency result in test [1] and in test [2] was “inactive” in each case.
As for `CC(=O)C1CCOC1=O` (centres undefined), the Potency entry in test [1] and in test [2] was “inactive” in each case.
`COP(=S)(OC)Oc1nc(Cl)c(Cl)cc1Cl`: the Potency result in test [1] and in test [2] was “inactive” each time.
With `CCCCN(CCCC)SN(C)C(=O)Oc1cccc2c1OC(C)(C)C2`, the Potency result in test [1] and in test [2] was “inactive” each time.
Take `Nc1ccc(Cl)c(Cl)c1`: the Potency entry in test [1] and in test [2] was “inactive” throughout.
Regarding `CSCCCN=C=S`, the Potency entry in test [1] and in test [2] was “inactive” each time.
As to `CCCCC(CC)COC(=O)Cl` (centres undefined), the Potency entry in test [1] and in test [2] was “inactive” throughout.
Consider `ClCCCCBr`, for which the Potency result in test [1] and in test [2] was “inactive” each time.
On to `CCOP(=S)(OCC)SCSP(=S)(OCC)OCC`, for which the Potency result in test [1] and in test [2] was “inactive” in each case.
In the case of `C=CCN=C=S`, the Potency entry in test [1] and in test [2] was “inactive” in each case.
For the compound `CCOc1nc(C(Cl)(Cl)Cl)ns1`, the Potency entry in test [1] and in test [2] was “inactive” in each case.
As for `CCC(C)(C)c1cc(-n2nc3ccccc3n2)c(O)c(C(C)(C)CC)c1`, the Potency entry in test [1] and in test [2] was “inactive” in each case.
On to `Brc1ccc(Oc2ccccc2)cc1`, for which the Potency entry in test [1] and in test [2] was “inactive” throughout.
For the compound `O=C1CC[C@@]2(O)[C@H]3Cc4ccc(O)c5c4[C@@]2(CCN3CC2CC2)[C@H]1O5`, the Potency entry in test [1] and in test [2] was “inactive” in each case.
For the compound `CC(C)(C)c1ccc(CCOc2ncnc3ccccc23)cc1`, the Potency result in test [1] and in test [2] was “inactive” throughout.
Take `COP(=O)(OC)Oc1ccc([N+](=O)[O-])cc1`: the Potency entry in test [1] and in test [2] was “inactive” throughout.
Consider `CN1C[C@H](C(=O)N[C@]2(C)O[C@@]3(O)[C@@H]4CCCN4C(=O)[C@H](Cc4ccccc4)N3C2=O)C=C2c3cccc4[nH]cc(c34)C[C@H]21`, for which the Potency entry in test [1] and in test [2] was “inactive” throughout.
Turning to `N#CCCO`, the Potency entry in test [1] and in test [2] was “inactive” each time.
In the case of `C(COCC1CO1)OCC1CO1` (centres undefined), the Potency result in test [1] and in test [2] was “inactive” in each case.
Regarding `CCN[C@H](C)Cc1cccc(C(F)(F)F)c1`, the Potency entry in test [1] and in test [2] was “inactive” throughout.
As to `CN1C[C@@H](NS(=O)(=O)N(C)C)C[C@@H]2c3cccc4c3c(cn4C)C[C@H]21`, the Potency result in test [1] and in test [2] was “inactive” throughout.
For the compound `O=NN1CCCC1`, the Potency entry in test [1] and in test [2] was “inactive” in each case.
Turning to `Nc1ccc2c(c1)Cc1ccccc1-2`, the Potency entry in test [1] and in test [2] was “inactive” each time.
As for `O=C1C(Cl)=C(Cl)C(=O)C(Cl)=C1Cl`, the Potency entry in test [1] and in test [2] was “inactive” throughout.
`CC(=O)NNc1ccccc1`: the Potency entry in test [1] and in test [2] was “inactive” in each case.
Regarding `N#CCNCC#N`, the Potency result in test [1] and in test [2] was “inactive” throughout.
In the case of `O=C(NCNC(=O)NC1C(=O)NC(=O)N1CO)NC1C(=O)NC(=O)N1CO` (centres undefined), the Potency result in test [1] and in test [2] was “inactive” each time.
Turning to `COS(=O)(=O)c1ccc(C)cc1`, the Potency result in test [1] and in test [2] was “inactive” in each case.
Turning to `c1cc[c]([Hg][c]2ccccc2)cc1`, the Potency result in test [1] and in test [2] was “inactive” each time.
Regarding `C=C(C)C(=O)OCCCCOC(=O)C(=C)C`, the Potency result in test [1] and in test [2] was “inactive” in each case.
Take `COCCl`: the Potency entry in test [1] and in test [2] was “inactive” each time.
Turning to `CCCCCCCCCCCCN=C(N)N`, in test [1], the viability change, negative = cytotoxic was -6.77% [at 3.27 µM] (inactive). In addition, the activity change, negative = cytotoxicity in test [2] was -15.8% [at 3.27 µM] (inactive).
As to `CCCCC(CC)COP(=O)(Oc1ccccc1)Oc1ccccc1` (centres undefined), the Potency result in test [1] and in test [2] was “inactive” in each case.
For `CCCC[N+](=O)[O-]`, the Potency result in test [1] and in test [2] was “inactive” in each case.
Take `BrC(Br)C(Br)(Br)Br`: the Potency result in test [1] and in test [2] was “inactive” throughout.
For the compound `CC(C)N(C(=O)COc1nnc(C(F)(F)F)s1)c1ccc(F)cc1`, the Potency result in test [1] and in test [2] was “inactive” each time.
As for `COc1c2c(cc3c1OCO3)CCN(C)C2`, the Potency result in test [1] and in test [2] was “inactive” in each case.
In the case of `Cc1cc(C)c(C2=C(OC(=O)CC(C)(C)C)C3(CCCC3)OC2=O)c(C)c1`, the Potency result in test [1] and in test [2] was “inactive” throughout.
`S=C=NCCc1ccccc1`: the Potency entry in test [1] and in test [2] was “inactive” throughout.
`Brc1ccc(Br)cc1`: the Potency entry in test [1] and in test [2] was “inactive” throughout.
On to `COc1ccc(N)cc1`, for which the Potency result in test [1] and in test [2] was “inactive” in each case.
